The record followed here is publication PMC4336329 (PLoS ONE, 2015).

In all, about 310,000 compounds went through this assay and about 2,200 (0.71%) showed an effect of 50% or more. The effect is printed as a negative number. For the sample, strong results were picked, then their nearest neighbours and some compounds at random.

The target in this assay is human ether-à-go-go-related gene (hERG) potassium channel (human, UniProt Q12809). Kind of assay: primary screen, population patch clamp on CHO cells stably expressing hERG; higher = less effect of the substance.
human ether-à-go-go-related gene (hERG) potassium channel, sequence (Q12809 whole entry, looked up): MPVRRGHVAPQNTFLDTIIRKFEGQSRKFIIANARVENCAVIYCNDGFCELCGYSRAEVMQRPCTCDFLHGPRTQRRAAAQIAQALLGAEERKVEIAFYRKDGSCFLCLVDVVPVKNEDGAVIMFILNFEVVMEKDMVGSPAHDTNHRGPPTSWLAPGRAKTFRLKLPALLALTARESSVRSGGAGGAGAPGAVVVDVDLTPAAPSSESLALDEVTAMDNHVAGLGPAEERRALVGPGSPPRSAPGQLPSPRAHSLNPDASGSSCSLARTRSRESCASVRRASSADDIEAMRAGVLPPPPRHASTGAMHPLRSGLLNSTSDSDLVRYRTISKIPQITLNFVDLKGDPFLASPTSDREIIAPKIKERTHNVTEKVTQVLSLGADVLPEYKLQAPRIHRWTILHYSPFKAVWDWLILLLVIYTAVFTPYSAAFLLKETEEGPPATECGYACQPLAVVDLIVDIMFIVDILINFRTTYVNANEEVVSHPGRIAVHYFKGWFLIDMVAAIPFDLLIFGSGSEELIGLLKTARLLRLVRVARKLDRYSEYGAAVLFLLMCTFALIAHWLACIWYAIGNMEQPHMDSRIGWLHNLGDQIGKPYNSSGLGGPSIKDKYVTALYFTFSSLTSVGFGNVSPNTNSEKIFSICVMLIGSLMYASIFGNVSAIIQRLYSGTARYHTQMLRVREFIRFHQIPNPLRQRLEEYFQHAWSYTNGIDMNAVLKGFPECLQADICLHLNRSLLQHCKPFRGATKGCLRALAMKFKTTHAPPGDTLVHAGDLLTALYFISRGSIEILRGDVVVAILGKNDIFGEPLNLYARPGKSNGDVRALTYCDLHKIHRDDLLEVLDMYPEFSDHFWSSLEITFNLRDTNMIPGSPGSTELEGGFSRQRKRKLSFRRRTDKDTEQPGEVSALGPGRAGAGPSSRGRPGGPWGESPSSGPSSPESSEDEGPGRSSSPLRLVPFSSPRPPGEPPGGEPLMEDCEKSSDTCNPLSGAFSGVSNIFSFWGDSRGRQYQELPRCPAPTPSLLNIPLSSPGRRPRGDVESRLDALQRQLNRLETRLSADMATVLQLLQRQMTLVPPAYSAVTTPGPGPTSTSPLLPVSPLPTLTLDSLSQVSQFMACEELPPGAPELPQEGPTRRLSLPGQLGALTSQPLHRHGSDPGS
`O=C(COc1ccc(Br)cc1Cl)NC1CCN(Cc2ccccc2)CC1`: the “hERG current change (%, negative = inhibition) at 1uM” value is listed as -16.4%.
Consider `Cc1cc(OCC(=O)NC(Cc2c[nH]c3ccc(O)cc23)C(=O)O)c2c(C)c(C)c(=O)oc2c1` (centres unmarked), for which the “hERG current change (%, negative = inhibition) at 1uM” value is on record as 14.5%.
Consider `COc1ccc(NC(=O)CN(C)C(=O)c2ccc(NC3CC3)c([N+](=O)[O-])c2)cc1`, for which the “hERG current change (%, negative = inhibition) at 1uM” value is -68.6%.
Regarding `O=C(O)C1=C[C@@H](C2CC2)C[C@@H](OCCCCO)O1`, the “hERG current change (%, negative = inhibition) at 1uM” value worked out at 10.7%.
`CCOc1ccc2c(c1)sc(N)[n+]2Cc1cc(C)cc2cccnc12.[Br-]`: the “hERG current change (%, negative = inhibition) at 1uM” value is -56.2%.
Regarding `Cc1cccn2c(=O)c3cc(C(=O)NCCc4ccccc4)c(=N)n(CCCn4ccnc4)c3nc12`, the “hERG current change (%, negative = inhibition) at 1uM” value is given as -61.3%.
In the case of `O=S(=O)(c1ccc(F)c(F)c1)N1CCN(Cc2ccc3c(c2)OCO3)CC1`, the “hERG current change (%, negative = inhibition) at 1uM” value is -9.04%.
As to `CCn1nc(C)cc1C(=O)Sc1cccc(Cl)c1`, the “hERG current change (%, negative = inhibition) at 1uM” value turned out to be 10.9%.
As for `COc1ccc(-c2cc(C(=O)N3CCN(C(=O)c4ccco4)CC3)[nH]n2)cc1`, the “hERG current change (%, negative = inhibition) at 1uM” value was -12.7%.
Consider `Cc1ccccc1N1C(=O)C(Oc2ccc(Cl)cc2)C1CNCCCOC(C)C` (centres unmarked), for which the “hERG current change (%, negative = inhibition) at 1uM” value stood at -3.82%.
The figure for `CCc1cc2c(NCCN3CCCCC3)ncnc2s1.Cl` is -55.9%; for `C/C(=N/NC(=O)c1ccc(Br)o1)c1ccc(C)o1` it is 0.861%; for `Cc1ccc(NC(=S)NCCN(C2CCCCC2)C2CCCC2)cc1` it is -10.5%.
Turning to `CCCn1ncc(CN2CCC(n3nccc3NC(=O)c3ccccc3Cl)CC2)c1C`, the “hERG current change (%, negative = inhibition) at 1uM” value was -47.6%.
The figure for `CC1(C)C([N+](=O)[O-])C(c2ccc(O)cc2)NC(c2ccc(O)cc2)C1[N+](=O)[O-]` (centres unmarked) is 10.3%; for `O=C(COc1ccccc1)N1CCN(S(=O)(=O)c2cccs2)CC1` it is -7.49%.
On to `CCOc1ccc(C(=O)NCC(=O)N2CCN(C/C=C/c3ccccc3)CC2)cc1OCC`, for which the “hERG current change (%, negative = inhibition) at 1uM” value was -1.35%.
In the case of `O=C(CSc1nc2c(sc3ccccc32)c(=O)n1CCO)NCc1ccco1`, the “hERG current change (%, negative = inhibition) at 1uM” value is on record as -1%.
Regarding `COc1ccccc1CN1CCC(n2nccc2NC(=O)CCc2ccccc2)CC1`, the “hERG current change (%, negative = inhibition) at 1uM” value is given as 7.89%.
`O=C1CCN(CCc2ccccc2)CCN1[C@H](CSc1ccccc1)c1ccccc1`: the “hERG current change (%, negative = inhibition) at 1uM” value is recorded as -72.2%.
Turning to `O=C(NCCNC(=O)c1cc(OCC(F)(F)F)ccc1OCC(F)(F)F)Nc1ccccc1`, the “hERG current change (%, negative = inhibition) at 1uM” value is -15%.
As for `O=c1[nH]c2cc3c(cc2cc1CN(Cc1ccco1)C(=S)NCC1CCCO1)OCCO3` (centres unmarked), the “hERG current change (%, negative = inhibition) at 1uM” value is 15.1%.
For `COc1ccc(CCN(C)C(=O)c2ccc(S(=O)(=O)Nc3ccccc3C)cc2)cc1OC`, the “hERG current change (%, negative = inhibition) at 1uM” value is 10.8%.
As for `O=C(O)C(=O)O.O=[N+]([O-])c1cccc(CN2CCN(Cc3ccc(Cl)cc3)CC2)c1`, the “hERG current change (%, negative = inhibition) at 1uM” value is given as -27.2%.
On to `O=C(O)C1CC(=O)N(Cc2ccc3c(c2)OCO3)C1` (centres unmarked), for which the “hERG current change (%, negative = inhibition) at 1uM” value came out at 6.73%.
Take `CC(OC(=O)c1cccs1)C(=O)NC1CCCCC1C` (centres unmarked): the “hERG current change (%, negative = inhibition) at 1uM” value is on record as -66.1%.
As to `O=C(CN1CCN(Cc2ccccc2)CC1)Nc1nc2ccccc2s1`, the “hERG current change (%, negative = inhibition) at 1uM” value is recorded as -24.1%.
The figure for `Cc1ccc(CNC(=O)COC(=O)c2ccc(S(=O)(=O)N(C)C)cc2)cc1` is 17.8%.
For the compound `O=C(Nc1ccnn1C1CCN(C2CCCC2)CC1)c1ccccc1`, the “hERG current change (%, negative = inhibition) at 1uM” value is listed as 13.3%.
As for `Cc1ccc(CN2CCN(CC(=O)NCCCN3CCN(c4ccc(F)cc4)CC3)C2=O)cc1`, the “hERG current change (%, negative = inhibition) at 1uM” value is on record as -56.6%.
For the compound `COc1ccc(C(=O)CN(C(=O)c2ccc(Cl)cc2)N2C(=O)C3CCCCC3C2=O)cc1` (centres unmarked), the “hERG current change (%, negative = inhibition) at 1uM” value was found to be 10.8%.
The figure for `CCOC(=O)C1=C(CSc2nc(-c3ccccc3)ccc2C#N)OC(N)=C(C#N)C1c1cccnc1` (centres unmarked) is -6.76%; for `CCC(C)(C(=O)NC1CCCCC1)N(C)C(=O)c1ccccn1` (centres unmarked) it is 4.4%.
Take `Cc1ccc(-n2ccnc(SCC(=O)NC3CCCCC3)c2=O)cc1F`: the “hERG current change (%, negative = inhibition) at 1uM” value is on record as 14.5%.
As for `CCN1CCS/C1=C/C=C/C1=[N+](CC)CCS1.[I-]`, the “hERG current change (%, negative = inhibition) at 1uM” value is listed as 3.64%.
`COc1cc(CNC(=O)CCCC/C=C/C(C)C)ccc1O`: the “hERG current change (%, negative = inhibition) at 1uM” value was 11.8%.
As for `O=C(O)C(=O)O.OC(COCc1ccco1)CN1CCN(c2ccccc2)CC1` (centres unmarked), the figure is 3.71%; as for `O=C(CN1CCN(S(=O)(=O)N2CCCCC2)CC1)Nc1ccc(Br)cc1`, 2.87%; as for `Cc1cccc(Cn2c(N3CCN(CCO)CC3)nc3c2c(=O)[nH]c(=O)n3C)c1`, 7.07%.
In the case of `COc1ccc(C(=O)N2CCC(C(=O)c3ccc(F)cc3)CC2)cc1`, the “hERG current change (%, negative = inhibition) at 1uM” value is reported as -66.1%.
With `Brc1ccc(C=Nc2ccc3c(c2)OCCOCCOCCO3)s1`, the “hERG current change (%, negative = inhibition) at 1uM” value is -58.3%.
As for `O=[N+]([O-])c1ccc(C[n+]2cccc3c4ccccc4ccc32)cc1.[Br-]`, the figure is -18%.
Turning to `Cc1ccccc1N1CCN(S(=O)(=O)c2ccccc2)CC1`, the “hERG current change (%, negative = inhibition) at 1uM” value is recorded as 5.62%.
As for `COc1ccc(C[C@H]2CN3C(=NC[C@H]3Cc3ccccc3)N2CCNC(=O)c2ccc(C)c(Br)c2)cc1`, the “hERG current change (%, negative = inhibition) at 1uM” value amounted to -24.7%.
For the compound `CC1(C)Cc2cccc(OCC(=O)N3CCN(c4ccc(F)cc4)CC3)c2O1`, the “hERG current change (%, negative = inhibition) at 1uM” value turned out to be -16.2%.
As for `O=C(O)C(=O)O.O=C(c1ccccc1)N1CCN(Cc2ccccc2)CC1`, the “hERG current change (%, negative = inhibition) at 1uM” value is 2.81%.
As to `CCOc1ccccc1C(=O)NC1CCN(CC(=O)Nc2cc(OC)ccc2OC)CC1`, the “hERG current change (%, negative = inhibition) at 1uM” value was found to be -25.6%.
In the case of `COCCn1c(SCC(=O)c2c[nH]c3ccccc23)nnc1-c1ccncc1`, the “hERG current change (%, negative = inhibition) at 1uM” value is on record as 7.84%.
The figure for `Cc1c(C(=O)N2CCC(N3CCSCC3)CC2)oc2c(F)cccc12` is 2.81%.
In the case of `Cc1ccc(C(=O)N/C(=C/c2ccc(-c3cccc([N+](=O)[O-])c3)o2)C(=O)NC(C)C)cc1`, the “hERG current change (%, negative = inhibition) at 1uM” value was found to be 10.1%.
Regarding `S=C(NN=C1C2CC3CC(C2)CC1C3)Nc1ccccc1`, the “hERG current change (%, negative = inhibition) at 1uM” value amounted to 11.9%.
The figure for `CCN1CCN(c2nc(Nc3cccc(C)c3)nc(N)c2[N+](=O)[O-])CC1` is -36.9%; for `O=C(CN1CCN(CC(=O)Nc2ccc(-c3ccccc3)cc2)CC1)Nc1ccc(F)cc1` it is -13.7%; for `COc1ccccc1Nc1nc(N)nc(CN2CCN(c3ccccc3)CC2)n1` it is -3.16%.
The figure for `OC1CCN(C(c2ccc3ncccc3c2)c2nnnn2C2CCCCC2)CC1` (centres unmarked) is -5.3%; for `CN(C)/C=C/C(=O)c1ccccc1F` it is 4.57%.
